Menin MLL FP TR = qHTS Assay for Inhibitors Targeting the Menin-MLL Interaction in MLL Related Leukemias: Competition With Texas Red Labeled MLL-derived Mutant Peptide. hit rate 0.23% among 270,000. Menin + Texas Red MLL mutant peptide, fluorescence polarization. Potency, µM (titrated, usually from 61.6 µM), hits mostly inhibitors. O00255. AID 1768, 2009; active = well fitted inhibition curve with a large enough effect in the polarisation, with a control signal flat, not every such curve was filed as active; inconclusive = small, poorly fitted or top-dose-only effect, or effect the other way, or a change in a side signal; inactive = no such curve, though single readings can be large or run the other way; the % refers to the polarisation
Target sequence (O00255 whole entry, looked up): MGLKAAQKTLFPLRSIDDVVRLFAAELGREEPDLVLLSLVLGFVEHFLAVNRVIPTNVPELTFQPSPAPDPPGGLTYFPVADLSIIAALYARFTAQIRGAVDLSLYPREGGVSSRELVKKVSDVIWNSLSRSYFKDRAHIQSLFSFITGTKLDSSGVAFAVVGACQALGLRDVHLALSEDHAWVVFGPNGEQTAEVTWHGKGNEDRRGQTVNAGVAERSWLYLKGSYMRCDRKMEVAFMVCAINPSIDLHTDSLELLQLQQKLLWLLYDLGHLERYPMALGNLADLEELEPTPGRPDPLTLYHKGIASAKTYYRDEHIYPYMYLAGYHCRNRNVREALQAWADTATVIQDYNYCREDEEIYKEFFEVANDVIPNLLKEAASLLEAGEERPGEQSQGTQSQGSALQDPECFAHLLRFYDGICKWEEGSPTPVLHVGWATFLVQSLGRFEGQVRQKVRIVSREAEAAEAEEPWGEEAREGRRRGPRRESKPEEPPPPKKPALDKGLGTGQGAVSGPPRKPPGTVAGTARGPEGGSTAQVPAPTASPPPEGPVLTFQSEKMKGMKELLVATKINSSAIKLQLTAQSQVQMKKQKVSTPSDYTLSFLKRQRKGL
Menin MLL FP FL = qHTS Assay for Inhibitors Targeting the Menin-MLL Interaction in MLL Related Leukemias: Competition With Fluorescein Labeled MLL-derived Peptide; Fluorescence polarization, fluorescein-MLL peptide displacement from menin; FP activity change, % at 61.4 µM; 290,000 tested, under 10 active; active = well fitted curve in the direction sought with a large enough effect in the polarisation, not every such curve was filed as active; inconclusive = small, poorly fitted or top-dose-only effect, or effect the other way, or a change in a side signal; inactive = no such curve, though single readings can be large or run the other way; the % refers to the polarisation
Epigenetic reg = Quantitative High-Throughput Screen for Regulators of Epigenetic Control. hit rate 0.2% among 280,000. murine LDR cells, GFP reporter derepression, 30 h. Potency, µM (doses to about 53.9 µM), usual class: activators. AID 1865, 2009; also: nearly all actives have a fitted effect of over 60% in size
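GFP-positive cell count by laser-scanning cytometry (objects 20–120 um) after 30 h, 37 C compound exposure of murine LDR cells; reporter is CMV-GFP integrated at a silenced locus, inducible by HDAC or DNMT inhibitors.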
MLL CXXC-DNA inh = qHTS Fluorescence Polarization Assay for Inhibitors of MLL CXXC domain - DNA interaction; Histone-lysine N-methyltransferase 2A (Homo sapiens), Q03164; MLL-CXXC / FITC-HOXA9 DNA fluorescence polarization; Potency, µM (series often up to 115 µM), usual class: inhibitors; hit rate 0.037% among 290,000; AID 2662, 2010; active = well fitted inhibition curve with a large enough effect in the polarisation, with a control signal flat, not every such curve was filed as active; inconclusive = small, poorly fitted or top-dose-only effect, or effect the other way, or a change in a side signal; inactive = no such curve, though single readings can be large or run the other way; the % refers to the polarisation
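Purified MLL-CXXC (added from a 7 uM solution) was preincubated 5 min at ambient with pinned compounds in 50 mM Tris-HCl pH 7.5, 50 mM NaCl, 1 mM DTT, 0.05% BSA. Fluorescein-labeled HOX-A9 DNA (50 nM solution) followed, 30 min, then polarization read.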
PINK1 modulator = A Quantitative High throughput Screen to Identify Chemical Modulators of PINK1 Expression. hit rate 0.2% among 410,000. Potency, µM (series often up to 76.6 µM), actives largely listed as activators. PINK1 immunofluorescence, high-content cytometry, 24 h; active = well fitted activation curve with a large enough effect; inconclusive = small, poorly fitted or top-dose-only effect; cell line not stated here; also: nearly all actives have a fitted effect of over 65% in size
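Compound titrations (5 concentrations, 24 h) on a stable cell line; DMSO and CCCP controls. Endpoint: fixed-cell PINK1 immunofluorescence with mitochondrial, cell and nuclear markers, scanned by microplate cytometer.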
ClpP mod = qHTS Assay for Activators of ClpP; ATP-dependent Clp protease proteolytic subunit (Bacillus subtilis (strain 168)), P80244; purified B. subtilis ClpP, FRET peptide cleavage, 20 min; Potency, µM (top dose mostly 57.5 µM); hit rate 1.9% among 340,000; active = well fitted falling curve with a large enough effect; inconclusive = small, poorly fitted or top-dose-only effect; inactive = no such curve, though single readings can be large or run the other way; also: the source files actives as falling curves though it sought activators and does not explain the sign; nearly all actives have a fitted effect of over 65% in size
Target sequence (P80244 whole entry, looked up): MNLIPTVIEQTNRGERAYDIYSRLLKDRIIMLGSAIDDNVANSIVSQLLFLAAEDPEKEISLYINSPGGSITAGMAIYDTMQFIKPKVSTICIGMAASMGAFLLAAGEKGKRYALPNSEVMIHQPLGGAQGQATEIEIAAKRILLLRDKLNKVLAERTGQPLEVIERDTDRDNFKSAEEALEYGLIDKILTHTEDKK
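FRET quenching reversal measured ClpP activation: 10 microg/mL B. subtilis ClpP at pH 8 with the FRET-FV decapeptide, read at 430 nm after 320 nm excitation. The 20-min minus 0-min signal was scaled between DMSO/no-enzyme wells and ADEP (5.8 microM final).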
ClpP inh valid = qHTS Assay for Activators of ClpP: Hit Validation of Inhibitors; shares compounds with ClpP mod; purified B. subtilis ClpP, FRET-FV substrate cleavage, 20 min; Potency, µM (titrated, usually from 57.5 µM), actives largely listed as inhibitors; hit rate 40% among 470; AID 743245, 2014; also: nearly all actives have a fitted effect of over 70% in size
Of the large screens only hits and unclear results are named; the others gave an inactive call (follow-up assays come after a bar, where shown). A selection: hits, their analogues and other compounds. The true share with any hit is near 1.9%. Unless noted, calls follow the shape of the dose curve; as a rule, active = well fitted curve in the direction sought with a large enough effect; inconclusive = small, poorly fitted or top-dose-only effect, or another doubt; inactive = no such curve, though single readings can be large; an effect the other way counts as inactive or inconclusive.

COc1ccccc1NC(=O)c1sc2ncn(Cc3ccccc3C)c(=O)c2c1C	none (no result: Menin MLL FP TR, PINK1 modulator) | ClpP inh valid inconclusive
CCOC(=O)N1CCN(S(=O)(=O)c2ccc(C(=O)Nc3nc4ccccc4s3)cc2)CC1	none | ClpP inh valid inconclusive
CCC(=O)Nc1ccc(-c2nnc(-c3ccccc3)o2)cc1	ClpP mod 2.8µM | ClpP inh valid 7.7µM
COc1cccc(Nc2nn3c(=O)c4ccccc4nc3s2)c1	none (no result: Menin MLL FP TR, Menin MLL FP FL, Epigenetic reg, MLL CXXC-DNA inh, ClpP mod)
Cc1ccc(O)c2ncccc12	none (no result: Epigenetic reg, PINK1 modulator, ClpP mod)
COCCCCOc1cc2nc(N3CCCN(C)CC3)nc(NC3CCN(C)CC3)c2cc1OC	none (no result: Menin MLL FP TR, Menin MLL FP FL, Epigenetic reg, MLL CXXC-DNA inh)
COc1ccc(C(=O)n2cc(C(=O)c3cc(C)ccc3O)cn2)cc1OC	MLL CXXC-DNA inh inconclusive | ClpP inh valid inactive
CC(OC(=O)c1nn(C(C)C)c(=O)c2ccccc12)C(=O)Nc1ncc(Cl)cc1Cl (stereo unspecified)	none | ClpP inh valid inactive
O=C(O)CCC(=O)Nc1ccc(-c2nnc(-c3ccco3)o2)cc1	none
Clc1ccc2nc3ccccn3c2c1	ClpP mod 2.5µM | ClpP inh valid inconclusive
CCc1cccc(Nc2nn3c(=O)c4ccccc4nc3s2)c1	none (no result: Menin MLL FP TR, Menin MLL FP FL, Epigenetic reg, MLL CXXC-DNA inh, PINK1 modulator, ClpP mod) | ClpP inh valid inactive
O=C(Nc1ccc(F)cc1)c1sc2cc(C(F)(F)F)cnc2c1-c1cccs1	none | ClpP inh valid inactive
Cc1ccc(-c2nnc(-c3ccc(NC(=O)Cc4cccs4)cc3)o2)cc1	Menin MLL FP TR inconclusive, PINK1 modulator inconclusive, ClpP mod 3.5µM | ClpP inh valid inconclusive
O=C(NC1CCCC1)c1cnn2c(C(F)(F)F)cc(-c3ccco3)nc12	none
O=C(NCCc1ccccc1)C1Cc2c(-c3ccccc3)ccnc2O1 (stereo unspecified)	ClpP mod inconclusive (no result: Menin MLL FP TR, Menin MLL FP FL, Epigenetic reg, MLL CXXC-DNA inh) | ClpP inh valid inactive
Clc1ccc(N2N=C(c3cccs3)CC2c2ccco2)cc1 (stereo unspecified)	Menin MLL FP TR inconclusive, ClpP mod 3.5µM | ClpP inh valid 27µM
COCCCNC(=O)/C(C#N)=C/c1c(N2CCN(C)CC2)nc2c(C)cccn2c1=O	none (no result: Epigenetic reg)
O=C(Nc1ccc2nn(-c3ccccc3)nc2c1)c1ccc(-c2cccc(Cl)c2)o1	none (no result: Menin MLL FP TR, Menin MLL FP FL, MLL CXXC-DNA inh) | ClpP inh valid inactive
O=C(c1ccco1)N(Cc1cc2cc3c(cc2nc1N1CCOCC1)CCC3)CC1CCCO1 (stereo unspecified)	none (no result: Menin MLL FP TR, Menin MLL FP FL, Epigenetic reg, MLL CXXC-DNA inh, ClpP mod)
COc1ccc(CCNC(=O)c2cnc3sc(N4CCC(C)CC4)nn3c2=O)cc1OC	none (no result: Menin MLL FP TR, Menin MLL FP FL, MLL CXXC-DNA inh)
NC(=O)COc1ccc2cc(-c3ccc(F)cc3)c(=O)oc2c1	none (no result: Epigenetic reg, ClpP mod)
Cc1cnc(SCc2ccccn2)nc1C1CCCN(C(=O)c2noc3c2CCCC3)C1 (stereo unspecified)	none (no result: Menin MLL FP TR, Menin MLL FP FL, Epigenetic reg, MLL CXXC-DNA inh, ClpP mod)
O=c1oc2cc(OCc3ccc(F)cc3F)ccc2cc1-c1ccccn1	ClpP mod 3.2µM | ClpP inh valid 9.7µM
CCCN(CC(=O)Nc1ccccc1C)C(=O)c1ccc(C(=O)c2ccccc2)cc1	none (no result: Menin MLL FP TR, Menin MLL FP FL, Epigenetic reg, MLL CXXC-DNA inh)
O=C(Nc1cccc2ccccc12)c1cnn2c1NC(=C1CC1)C=C2C(F)F	none (no result: Menin MLL FP TR, Menin MLL FP FL, Epigenetic reg, MLL CXXC-DNA inh)
COc1cccc(C2C(C(=O)Nc3nc4ccccc4s3)=C(C)NC3=C2C(=O)CC(C)(C)C3)c1OC (stereo unspecified)	none | ClpP inh valid 8.6µM
Cc1cc(Cl)ccc1Oc1nc(-c2ccc(F)cc2)ccc1C#N	Menin MLL FP TR inconclusive, PINK1 modulator inconclusive | ClpP inh valid inconclusive
CCOc1ccccc1N1CC(C(=O)Nc2ccc3c(c2)OCCO3)CC1=O (stereo unspecified)	ClpP mod 7.9µM | ClpP inh valid inactive
C(=N\Nc1nc(-c2cccnc2)nc2ccccc12)/c1ccccc1	none (no result: Menin MLL FP TR, ClpP mod)
CCc1ccc2[nH]c(C(=O)Nc3ccc(C)c(F)c3)cc2c1	none (no result: Epigenetic reg) | ClpP inh valid inactive
CNC(=O)c1ccc(-c2ccccc2)s1	ClpP mod 3.5µM | ClpP inh valid 27µM
CCc1ccccc1N1CC(c2nc3ccccc3n2Cc2cccc(C)c2)CC1=O (stereo unspecified)	none (no result: Menin MLL FP TR, Menin MLL FP FL, MLL CXXC-DNA inh)
CC(C)CCNC(=O)c1cc(-c2ccco2)nc2ccccc12	ClpP mod 4µM (no result: Menin MLL FP TR) | ClpP inh valid 6.9µM
CNC(=O)c1cc(S(=O)(=O)N2CC(C)OC(C)C2)ccc1N1CCOCC1 (stereo unspecified)	none (no result: Epigenetic reg) | ClpP inh valid inactive
Cc1ccccc1NC(=O)c1nc(S(=O)(=O)Cc2ccccc2F)ncc1Cl	ClpP mod inconclusive (no result: Menin MLL FP TR, Menin MLL FP FL, Epigenetic reg, MLL CXXC-DNA inh)
CCCN(CCC(=O)Nc1cc(OC)cc(OC)c1)CC1CC1	none | ClpP inh valid inactive
CCCCn1c(SCC(=O)c2ccc(O)c(O)c2)nc2ccsc2c1=O	Menin MLL FP TR inconclusive, PINK1 modulator inconclusive
CC1CCN(S(=O)(=O)c2ccc3c(c2)CCN3C(=O)Nc2cccc(Br)c2)CC1	none (no result: Menin MLL FP TR, Menin MLL FP FL, MLL CXXC-DNA inh) | ClpP inh valid inconclusive
COc1cc(OC)c(CNC2CCCCCC2)cc1Br	ClpP mod 2.8µM | ClpP inh valid inactive
CCOC(=O)c1c(C)[nH]c(C)c1S(=O)(=O)N(C)CC(=O)N1CCN(c2cccc(C)c2C)CC1	none (no result: Menin MLL FP TR, Menin MLL FP FL, MLL CXXC-DNA inh)
CCOc1nc(-c2ccc(C)cc2)ccc1-c1noc(-c2ccccc2F)n1	ClpP mod inconclusive (no result: Menin MLL FP TR, Menin MLL FP FL, MLL CXXC-DNA inh)
CCN1CCN(CCCNC(=O)Cn2nc(C)n3c(cc4cc(C)ccc43)c2=O)CC1	ClpP mod inconclusive (no result: Menin MLL FP TR, Menin MLL FP FL, MLL CXXC-DNA inh) | ClpP inh valid inconclusive
CCN(Cc1nc(-c2cccc(C)c2)no1)C(=O)c1ccc2c(c1)OCO2	Menin MLL FP TR inconclusive, ClpP mod 8.9µM (no result: Epigenetic reg) | ClpP inh valid inactive
